{
  "source": "PubChem BioAssay (Tox21)",
  "note": "Records with an inconclusive call do not appear. The source made the active and inactive calls. Calls come from the whole dose curve; as a rule, active = well fitted activation curve with a large enough effect in the repeat runs; inconclusive = weak or mixed curves; inactive = flat fitted curve, though single readings scatter. % is set by controls: 0 for no effect and ±100 for the full control effect; potency is the fitted concentration of half-maximal effect.",
  "data": [
    {"assay": "A CellTox Green Cytotoxicity Assay to monitor cytotoxicity in HEK293 cells - 40 hour (AID 1224871); note: nearly all actives have a fitted effect of over 45% in size", "settings": "CellTox Green fluorescence; series mostly up to 76.8 µM; cytotoxicity increase: at the top concentration", "excerpt": "National Center for Advancing Translational Sciences [NCATS]\nNIH Chemical Genomics Center [NCGC]\nU.S. Environmental Protection Agency [EPA]\nNational Institutes of Environmental Health Sciences [NIEHS]\nNational Toxicology Program [NTP]\nCell-based models are critical for drug discovery. Determining the natural cytotoxic effects resulting from test compounds is an essential research activity. A CellTox Green Cytotoxicity Assay to monitor cytotoxicity in real time of continues cell culture during 40 hours of the compound treatment was used to screen Tox21 10K library compounds in Hek293 cells. CellTox Green Cytotoxicity Assay is a nonlytic, homogeneous, biofluorescent method to measure cytotoxicity in cell culture after experimental manipulation. The assay system uses a proprietary asymmetric cyanine dye that is excluded from viable cells but preferentially stains the dead cell's DNA. […] Viable cells produce no appreciable increases in fluorescence. Therefore, the fluorescence signal produced by the binding interaction with dead cell DNA is proportional to cytotoxicity.\nThe mixture of Hek293 cell suspension and reagents were dispensed at 600cells/6 ul/well in 1536-well tissue culture treated black solid bottom plates using a Multidrop dispenser. After the assay plates were incubated at a 37 C/5% CO2 incubator for 5 hours, 23 nL of compounds dissolved in DMSO, positive and negative controls was transferred to the assay plate by a pintool work station. The plates were incubated at 37 C for 40 hours. The fluorescence intensity were measured at 0h, 8h, 16h, 24h, 32h and 40h time points using ViewLux plate reader during compound treatment.", "values": [
      {"smiles": "O=[N+]([O-])c1ccccc1CCO", "cytotoxicity increase": "-19.2% (inactive)"},
      {"smiles": "CC(C)Oc1ccccc1O", "cytotoxicity increase": "1.59% (inactive)"},
      {"smiles": "CCC1=C(C)CN(C(=O)NCCc2ccc(S(=O)(=O)NC(=O)NC3CCC(C)CC3)cc2)C1=O", "note": "(stereo not given)", "cytotoxicity increase": "3.4% [at 35.3 µM] (inactive)"},
      {"smiles": "CCCOC(C)=O", "cytotoxicity increase": "-12.9% (inactive)"},
      {"smiles": "Cc1ccc2c(Cl)cc(Cl)c(O)c2n1", "cytotoxicity increase": "-2.41% [at 35.3 µM] (inactive)"},
      {"smiles": "Clc1nc2ccccc2nc1Cl", "cytotoxicity increase": "16.2% (inactive)"},
      {"smiles": "O=C(Cl)c1cc(Cl)cc(Cl)c1", "cytotoxicity increase": "1.38% (inactive)"},
      {"smiles": "Cc1nc2sccn2c(=O)c1CCN1CCC(=C(c2ccc(F)cc2)c2ccc(F)cc2)CC1", "cytotoxicity increase": "19.1% [at 35.3 µM] (inactive)"},
      {"smiles": "CC(=O)Nc1ccccc1O", "cytotoxicity increase": "22% (inactive)"},
      {"smiles": "Sc1nc(S)nc(S)n1", "cytotoxicity increase": "-12.6% [at 35.3 µM] (inactive)"},
      {"smiles": "OCC(O)c1ccccc1", "note": "(stereo not given)", "cytotoxicity increase": "14.5% (inactive)"},
      {"smiles": "CCOc1ccc(NC(C)=O)cc1N", "cytotoxicity increase": "-1.39% (inactive)"},
      {"smiles": "CCC(=O)O[C@@H]1C[C@H]2CC[C@]1(C)C2(C)C", "cytotoxicity increase": "-4.05% (inactive)"},
      {"smiles": "C(/C=C/C=C/Nc1ccccc1)=Nc1ccccc1", "cytotoxicity increase": "-2.11% (inactive)"},
      {"smiles": "CCc1cnc(C(=O)O)c(C(=O)O)c1", "cytotoxicity increase": "-1.5% (inactive)"},
      {"smiles": "C=CC(=O)OCCCCCCCCCC", "cytotoxicity increase": "16.9% (inactive)"},
      {"smiles": "Cc1c(-c2cccnc2)c2ccccc2n1CCCCC(=O)O", "cytotoxicity increase": "-14.1% (inactive)"},
      {"smiles": "CC1(C)C(=O)NC(=O)N1CO", "cytotoxicity increase": "2.06% (inactive)"},
      {"smiles": "CO[C@@H]1[C@@H](O[C@@H]2O[C@H](C)[C@@H](O[C@H]3C[C@@](C)(O)[C@@H](O)[C@H](C)O3)[C@H](N(C)C)[C@H]2O)[C@@H](CC=O)C[C@@H](C)[C@@H](O[C@@H]2CC[C@H](N(C)C)[C@@H](C)O2)/C=C/C=C/C[C@@H](C)OC(=O)C[C@H]1OC(C)=O", "cytotoxicity increase": "-2.87% [at 35.3 µM] (inactive)"},
      {"smiles": "CCCCCCOC(=O)c1ccccc1", "cytotoxicity increase": "9.24% (inactive)"},
      {"smiles": "O=Cc1ccc(Cl)c([N+](=O)[O-])c1", "cytotoxicity increase": "19.2% (inactive)"},
      {"smiles": "O=C(OCCN1CCOCC1)c1cccnc1Nc1cccc(C(F)(F)F)c1", "cytotoxicity increase": "-16.6% [at 35.3 µM] (inactive)"},
      {"smiles": "O=C(O)c1c2ccccc2cc2ccccc12", "Potency": "34.6 µM (active)"},
      {"smiles": "O=C(O)c1ccc2c(c1)nc(C(=O)NC1CCN(C3CC3)CC1)n2Cc1cc(-c2ccc(Cl)s2)on1", "cytotoxicity increase": "-0.224% [at 15.8 µM] (inactive)"},
      {"smiles": "O=C(OCCOCCOCCOC(=O)c1ccccc1)c1ccccc1", "cytotoxicity increase": "13.2% (inactive)"},
      {"smiles": "O=C(O)c1cccc(C(=O)O)c1C(=O)O", "cytotoxicity increase": "-0.98% (inactive)"},
      {"smiles": "C=CCCC", "cytotoxicity increase": "-0.26% (inactive)"},
      {"smiles": "CCOc1ccccc1O", "cytotoxicity increase": "-2.72% (inactive)"},
      {"smiles": "C=CC(=O)NC(C)(C)C", "cytotoxicity increase": "-13.5% (inactive)"},
      {"smiles": "CC1=C(C)C(=O)C(CCCCC#CCCCC#CCO)=C(C)C1=O", "cytotoxicity increase": "16.1% [at 35.3 µM] (inactive)"},
      {"smiles": "NCCOCCOCCN", "cytotoxicity increase": "-0.677% (inactive)"},
      {"smiles": "O=C1c2ccccc2C(=O)c2c1ccc(O)c2O", "cytotoxicity increase": "-3.12% [at 35.3 µM] (inactive)"},
      {"smiles": "O=C(O)c1cccnc1Nc1cccc(C(F)(F)F)c1", "cytotoxicity increase": "-16.9% [at 35.3 µM] (inactive)"},
      {"smiles": "CC(=O)c1cccnc1", "cytotoxicity increase": "-7.84% (inactive)"},
      {"smiles": "CCOc1cc(OCC)c(C(C)=O)cc1OCC", "cytotoxicity increase": "4.49% (inactive)"},
      {"smiles": "C=C[Si](OCC)(OCC)OCC", "cytotoxicity increase": "-0.333% (inactive)"},
      {"smiles": "COc1cccc([C@H](O)C2CCN(CCc3ccc(F)cc3)CC2)c1OC", "cytotoxicity increase": "-15.7% (inactive)"},
      {"smiles": "CCCc1ccc(OC)cc1", "cytotoxicity increase": "-2.7% (inactive)"},
      {"smiles": "C=C(C)C(=O)OCCCCCCCCCCOC(=O)C(=C)C", "cytotoxicity increase": "18.1% (inactive)"},
      {"smiles": "CC(COc1ccccc1)NC(C)C(O)c1ccc(O)cc1", "note": "(stereo not given)", "cytotoxicity increase": "-5.24% [at 35.3 µM] (inactive)"}
    ]}
  ]
}
